Measured values reported in the supplement of paper PMC10849652.
Of roughly 8,800 targets only a part is listed; those with a hit were picked by preference. About 0.5% of all pairs of compound and target were hits. Values without a mark were called inactive.

Tests used:
Test in all cases: log2 fold change, soluble protein after heating vs DMSO (PISA); higher = thermal stabilisation; K562 lysate, 10 uM; active = over 0.2 and 3.5 SD of the protein, either way, in both replicates (recomputed)
alvocidib = compound: CN1CC[C@H](c2c(O)cc(O)c3c(=O)cc(-c4ccccc4Cl)oc23)[C@H](O)C1 [alvocidib]
How it was run: (§1)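 K562 pellets were dounce-homogenised in PBS pH 7.4 with 1 mM MgCl2, and the crude extract at 1 mg/mL protein was treated with 10 μM compound for 30 min. Aliquots were heated for 3 min across 48°C-58°C, pooled, and brought to 0.5% NP-40 at 4°C; soluble protein was the supernatant after 21,000xg for 90 min. Soluble protein was quantified by TMTpro 16plex LC-MS/MS with channel sums equalised, and reported as log2 fold change in thermal stability against DMSO controls, with values from duplicates.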

Tubastatin A = compound: CN1CCc2c(c3ccccc3n2Cc2ccc(C(=O)NO)cc2)C1 [Tubastatin A]
How it was run: as §1

[1] = compound: CNC(=O)C1=CC=CC=C1NC2=NC(=NC=C2Cl)NC3=C(C=C(C=C3)N4CCOCC4)OC
How it was run: as §1

defactinib = compound: CNC(=O)c1ccc(Nc2ncc(C(F)(F)F)c(NCc3nccnc3N(C)S(C)(=O)=O)n2)cc1 [defactinib]
How it was run: as §1

[2] = compound: CNc1nc(-c2ccc3c(N)n[nH]c3c2)cc(N2C[C@@H](C(=O)NC3CCCCC3)CC[C@H]2C)n1
How it was run: as §1

encorafenib = compound: COC(=O)N[C@@H](C)CNc1nccc(-c2cn(C(C)C)nc2-c2cc(Cl)cc(NS(C)(=O)=O)c2F)n1 [encorafenib]
How it was run: as §1

[3] = compound: COC(=O)[C@H](CCSC)NC(=O)C1=C(C=C(C=C1)NC[C@H](CS)N)C2=CC=CC=C2
How it was run: as §1

alisertib = compound: COc1cc(Nc2ncc3c(n2)-c2ccc(Cl)cc2C(c2c(F)cccc2OC)=NC3)ccc1C(=O)O [alisertib]
How it was run: as §1

[4] = compound: COc1cc2nc(-c3cc(F)ccc3O)nc(N[C@@H]3CNC[C@H]3C(C)(C)O)c2cc1OC
How it was run: as §1

gefitinib = compound: COc1cc2ncnc(Nc3ccc(F)c(Cl)c3)c2cc1OCCCN1CCOCC1 [gefitinib]
How it was run: as §1

lapatinib = compound: CS(=O)(=O)CCNCc1ccc(-c2ccc3ncnc(Nc4ccc(OCc5cccc(F)c5)c(Cl)c4)c3c2)o1 [lapatinib]
How it was run: as §1

pictilisib = compound: CS(=O)(=O)N1CCN(Cc2cc3nc(-c4cccc5[nH]ncc45)nc(N4CCOCC4)c3s2)CC1 [pictilisib]
How it was run: as §1

crizotinib = compound: C[C@@H](Oc1cc(-c2cnn(C3CCNCC3)c2)cnc1N)c1c(Cl)ccc(F)c1Cl [crizotinib]
How it was run: as §1

[5] = compound: C[C@H](C1=CC=C(C=C1)C(=O)NC2=C3C=CNC3=NC=C2)N
How it was run: as §1

duvelisib = compound: C[C@H](Nc1ncnc2nc[nH]c12)c1cc2cccc(Cl)c2c(=O)n1-c1ccccc1 [duvelisib]
How it was run: as §1

gandotinib = compound: Cc1cc(Nc2cc(CN3CCOCC3)c3nc(C)c(Cc4ccc(Cl)cc4F)n3n2)n[nH]1 [gandotinib]
How it was run: as §1

tozasertib = compound: Cc1cc(Nc2cc(N3CCN(C)CC3)nc(Sc3ccc(NC(=O)C4CC4)cc3)n2)n[nH]1 [tozasertib]
How it was run: as §1

doramapimod = compound: Cc1ccc(-n2nc(C(C)(C)C)cc2NC(=O)Nc2ccc(OCCN3CCOCC3)c3ccccc23)cc1 [doramapimod]
How it was run: as §1

bafetinib = compound: Cc1ccc(NC(=O)c2ccc(CN3CC[C@H](N(C)C)C3)c(C(F)(F)F)c2)cc1Nc1nccc(-c2cncnc2)n1 [bafetinib]
How it was run: as §1

[6] = compound: Cc1cccc(CC(=O)N2CCc3c2ccc(-c2cn(C)c4ncnc(N)c24)c3F)n1
How it was run: as §1

TTMP isoform 3 (UniProt Q5BVD1)
Chain of UniProt Q5BVD1 (Q5BVD1 whole entry, looked up): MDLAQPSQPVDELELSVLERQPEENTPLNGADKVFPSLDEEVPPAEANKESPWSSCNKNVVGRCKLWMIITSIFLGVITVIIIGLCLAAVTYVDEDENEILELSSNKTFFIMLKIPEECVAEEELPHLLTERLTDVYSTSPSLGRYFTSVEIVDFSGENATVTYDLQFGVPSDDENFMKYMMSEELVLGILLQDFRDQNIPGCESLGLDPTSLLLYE
log2 fold change (alvocidib): -0.347
log2 fold change (Tubastatin A): 0.24
log2 fold change [1]: -0.105
log2 fold change (defactinib): -0.088
log2 fold change [2]: 0.36
log2 fold change (encorafenib): -0.06
log2 fold change [3]: 0.06
log2 fold change (alisertib): 0.119
log2 fold change [4]: 0.129
log2 fold change (gefitinib): 0.02
log2 fold change (lapatinib): -0.1
log2 fold change (pictilisib): 0.013
log2 fold change (crizotinib): -0.241
log2 fold change [5]: -0.618 (active)
log2 fold change (duvelisib): 0.138
log2 fold change (gandotinib): 0.384
log2 fold change (tozasertib): -0.022
log2 fold change (doramapimod): 0.137
log2 fold change (bafetinib): -0.197
log2 fold change [6]: 0.47

TOX4 (UniProt O94842)
log2 fold change (alvocidib): -0.16
log2 fold change (Tubastatin A): -0.006
log2 fold change [1]: 0.027
log2 fold change (defactinib): 0.025
log2 fold change [2]: -0.022
log2 fold change (encorafenib): -0.011
log2 fold change [3]: -0.082
log2 fold change (alisertib): 0.028
log2 fold change [4]: -0.013
log2 fold change (gefitinib): -0.016
log2 fold change (lapatinib): 0.058
log2 fold change (pictilisib): 0.025
log2 fold change (crizotinib): -0.068
log2 fold change [5]: -0.259 (active)
log2 fold change (duvelisib): 0.06
log2 fold change (gandotinib): 0.231 (active)
log2 fold change (tozasertib): -0.094
log2 fold change (doramapimod): 0.041
log2 fold change (bafetinib): -0.043
log2 fold change [6]: 0.189

TTC4 (UniProt O95801)
Chain of UniProt O95801 (O95801 whole entry, looked up): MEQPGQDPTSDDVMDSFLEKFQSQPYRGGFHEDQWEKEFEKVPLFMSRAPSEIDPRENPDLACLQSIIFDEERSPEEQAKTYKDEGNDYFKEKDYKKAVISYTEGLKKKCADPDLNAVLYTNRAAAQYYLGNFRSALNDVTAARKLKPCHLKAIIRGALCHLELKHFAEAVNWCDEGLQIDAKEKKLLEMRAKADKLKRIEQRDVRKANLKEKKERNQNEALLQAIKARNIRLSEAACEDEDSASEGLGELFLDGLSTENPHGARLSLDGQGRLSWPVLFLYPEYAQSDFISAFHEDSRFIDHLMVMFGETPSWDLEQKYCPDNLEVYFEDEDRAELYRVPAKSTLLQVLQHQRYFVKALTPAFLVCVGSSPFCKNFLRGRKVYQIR
log2 fold change (alvocidib): -0.012
log2 fold change (Tubastatin A): -0.183
log2 fold change [1]: 0.078
log2 fold change (defactinib): 0.004
log2 fold change [2]: 0.003
log2 fold change (encorafenib): 0.021
log2 fold change [3]: -0.005
log2 fold change (alisertib): 0.008
log2 fold change [4]: -0.017
log2 fold change (gefitinib): -0.003
log2 fold change (lapatinib): 0.006
log2 fold change (pictilisib): 0.025
log2 fold change (crizotinib): -0.073
log2 fold change [5]: -0.059
log2 fold change (duvelisib): -0.001
log2 fold change (gandotinib): 0.035
log2 fold change (tozasertib): 0.009
log2 fold change (doramapimod): 0.014
log2 fold change (bafetinib): -0.001
log2 fold change [6]: 0.026

TOE1 (UniProt Q96GM8)
log2 fold change (alvocidib): -0.01
log2 fold change (Tubastatin A): -0.136
log2 fold change [1]: 0.027
log2 fold change (defactinib): 0.019
log2 fold change [2]: -0.044
log2 fold change (encorafenib): -0.034
log2 fold change [3]: 0.165
log2 fold change (alisertib): -0.041
log2 fold change [4]: -0.011
log2 fold change (gefitinib): -0.047
log2 fold change (lapatinib): 0.002
log2 fold change (pictilisib): -0.057
log2 fold change (crizotinib): 0.003
log2 fold change [5]: -0.023
log2 fold change (duvelisib): 0.052
log2 fold change (gandotinib): -0.016
log2 fold change (tozasertib): 0.059
log2 fold change (doramapimod): -0.04
log2 fold change (bafetinib): 0.047
log2 fold change [6]: 0.059

UBR1 (UniProt Q8IWV7)
log2 fold change (alvocidib): -0.018
log2 fold change (Tubastatin A): -0.026
log2 fold change [1]: 0.009
log2 fold change (defactinib): 0.001
log2 fold change [2]: -0.03
log2 fold change (encorafenib): 0.033
log2 fold change [3]: 0.055
log2 fold change (alisertib): 0.003
log2 fold change [4]: -0.007
log2 fold change (gefitinib): 0.016
log2 fold change (lapatinib): -0.018
log2 fold change (pictilisib): -0.035
log2 fold change (crizotinib): -0.082
log2 fold change [5]: -0.046
log2 fold change (duvelisib): 0.01
log2 fold change (gandotinib): -0.081
log2 fold change (tozasertib): 0
log2 fold change (doramapimod): 0.039
log2 fold change (bafetinib): -0.065
log2 fold change [6]: 0.032

TDRKH (UniProt Q9Y2W6)
Chain of UniProt Q9Y2W6 (Q9Y2W6 whole entry, looked up): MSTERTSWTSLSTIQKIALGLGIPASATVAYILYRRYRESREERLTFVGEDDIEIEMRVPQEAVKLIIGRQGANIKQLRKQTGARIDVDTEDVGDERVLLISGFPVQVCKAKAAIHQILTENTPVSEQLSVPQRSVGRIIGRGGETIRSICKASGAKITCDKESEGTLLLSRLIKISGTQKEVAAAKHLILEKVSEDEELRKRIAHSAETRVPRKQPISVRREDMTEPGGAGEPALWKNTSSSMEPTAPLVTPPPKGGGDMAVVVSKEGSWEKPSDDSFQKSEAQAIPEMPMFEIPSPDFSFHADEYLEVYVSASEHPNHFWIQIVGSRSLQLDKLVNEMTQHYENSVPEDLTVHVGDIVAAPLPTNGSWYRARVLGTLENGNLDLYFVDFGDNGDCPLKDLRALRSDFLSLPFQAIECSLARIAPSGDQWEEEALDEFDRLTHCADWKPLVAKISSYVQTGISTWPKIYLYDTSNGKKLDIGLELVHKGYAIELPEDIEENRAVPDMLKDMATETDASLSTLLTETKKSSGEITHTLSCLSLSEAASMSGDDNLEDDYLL
log2 fold change (alvocidib): -0.017
log2 fold change (Tubastatin A): -0.064
log2 fold change [1]: 0.019
log2 fold change (defactinib): 0.033
log2 fold change [2]: 0.042
log2 fold change (encorafenib): 0.007
log2 fold change [3]: 0.008
log2 fold change (alisertib): -0.049
log2 fold change [4]: 0.04
log2 fold change (gefitinib): 0.001
log2 fold change (lapatinib): -0.069
log2 fold change (pictilisib): -0.036
log2 fold change (crizotinib): -0.083
log2 fold change [5]: -0.061
log2 fold change (duvelisib): -0.028
log2 fold change (gandotinib): 0.062
log2 fold change (tozasertib): 0.081
log2 fold change (doramapimod): -0.043
log2 fold change (bafetinib): 0.02
log2 fold change [6]: 0.074

TK1 (UniProt P04183)
Chain of UniProt P04183 (P04183 whole entry, looked up): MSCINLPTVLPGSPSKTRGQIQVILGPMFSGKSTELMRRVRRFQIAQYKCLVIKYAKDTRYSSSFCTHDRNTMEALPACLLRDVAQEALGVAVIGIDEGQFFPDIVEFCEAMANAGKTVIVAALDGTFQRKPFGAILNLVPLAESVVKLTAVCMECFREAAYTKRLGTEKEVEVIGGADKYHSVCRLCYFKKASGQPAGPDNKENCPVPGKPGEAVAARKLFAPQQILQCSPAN
log2 fold change (alvocidib): -0.051
log2 fold change (Tubastatin A): 0.004
log2 fold change [1]: 0.006
log2 fold change (defactinib): -0.011
log2 fold change [2]: 0.032
log2 fold change (encorafenib): -0.018
log2 fold change [3]: -0.025
log2 fold change (alisertib): -0.002
log2 fold change [4]: 0.017
log2 fold change (gefitinib): 0.013
log2 fold change (lapatinib): -0.006
log2 fold change (pictilisib): 0.022
log2 fold change (crizotinib): 0.022
log2 fold change [5]: -0.133
log2 fold change (duvelisib): 0.023
log2 fold change (gandotinib): 0.062
log2 fold change (tozasertib): 0
log2 fold change (doramapimod): 0
log2 fold change (bafetinib): 0.009
log2 fold change [6]: 0.021

UBR3 isoform 4 (UniProt Q6ZT12)
Chain of UniProt Q6ZT12 (Q6ZT12 whole entry, looked up): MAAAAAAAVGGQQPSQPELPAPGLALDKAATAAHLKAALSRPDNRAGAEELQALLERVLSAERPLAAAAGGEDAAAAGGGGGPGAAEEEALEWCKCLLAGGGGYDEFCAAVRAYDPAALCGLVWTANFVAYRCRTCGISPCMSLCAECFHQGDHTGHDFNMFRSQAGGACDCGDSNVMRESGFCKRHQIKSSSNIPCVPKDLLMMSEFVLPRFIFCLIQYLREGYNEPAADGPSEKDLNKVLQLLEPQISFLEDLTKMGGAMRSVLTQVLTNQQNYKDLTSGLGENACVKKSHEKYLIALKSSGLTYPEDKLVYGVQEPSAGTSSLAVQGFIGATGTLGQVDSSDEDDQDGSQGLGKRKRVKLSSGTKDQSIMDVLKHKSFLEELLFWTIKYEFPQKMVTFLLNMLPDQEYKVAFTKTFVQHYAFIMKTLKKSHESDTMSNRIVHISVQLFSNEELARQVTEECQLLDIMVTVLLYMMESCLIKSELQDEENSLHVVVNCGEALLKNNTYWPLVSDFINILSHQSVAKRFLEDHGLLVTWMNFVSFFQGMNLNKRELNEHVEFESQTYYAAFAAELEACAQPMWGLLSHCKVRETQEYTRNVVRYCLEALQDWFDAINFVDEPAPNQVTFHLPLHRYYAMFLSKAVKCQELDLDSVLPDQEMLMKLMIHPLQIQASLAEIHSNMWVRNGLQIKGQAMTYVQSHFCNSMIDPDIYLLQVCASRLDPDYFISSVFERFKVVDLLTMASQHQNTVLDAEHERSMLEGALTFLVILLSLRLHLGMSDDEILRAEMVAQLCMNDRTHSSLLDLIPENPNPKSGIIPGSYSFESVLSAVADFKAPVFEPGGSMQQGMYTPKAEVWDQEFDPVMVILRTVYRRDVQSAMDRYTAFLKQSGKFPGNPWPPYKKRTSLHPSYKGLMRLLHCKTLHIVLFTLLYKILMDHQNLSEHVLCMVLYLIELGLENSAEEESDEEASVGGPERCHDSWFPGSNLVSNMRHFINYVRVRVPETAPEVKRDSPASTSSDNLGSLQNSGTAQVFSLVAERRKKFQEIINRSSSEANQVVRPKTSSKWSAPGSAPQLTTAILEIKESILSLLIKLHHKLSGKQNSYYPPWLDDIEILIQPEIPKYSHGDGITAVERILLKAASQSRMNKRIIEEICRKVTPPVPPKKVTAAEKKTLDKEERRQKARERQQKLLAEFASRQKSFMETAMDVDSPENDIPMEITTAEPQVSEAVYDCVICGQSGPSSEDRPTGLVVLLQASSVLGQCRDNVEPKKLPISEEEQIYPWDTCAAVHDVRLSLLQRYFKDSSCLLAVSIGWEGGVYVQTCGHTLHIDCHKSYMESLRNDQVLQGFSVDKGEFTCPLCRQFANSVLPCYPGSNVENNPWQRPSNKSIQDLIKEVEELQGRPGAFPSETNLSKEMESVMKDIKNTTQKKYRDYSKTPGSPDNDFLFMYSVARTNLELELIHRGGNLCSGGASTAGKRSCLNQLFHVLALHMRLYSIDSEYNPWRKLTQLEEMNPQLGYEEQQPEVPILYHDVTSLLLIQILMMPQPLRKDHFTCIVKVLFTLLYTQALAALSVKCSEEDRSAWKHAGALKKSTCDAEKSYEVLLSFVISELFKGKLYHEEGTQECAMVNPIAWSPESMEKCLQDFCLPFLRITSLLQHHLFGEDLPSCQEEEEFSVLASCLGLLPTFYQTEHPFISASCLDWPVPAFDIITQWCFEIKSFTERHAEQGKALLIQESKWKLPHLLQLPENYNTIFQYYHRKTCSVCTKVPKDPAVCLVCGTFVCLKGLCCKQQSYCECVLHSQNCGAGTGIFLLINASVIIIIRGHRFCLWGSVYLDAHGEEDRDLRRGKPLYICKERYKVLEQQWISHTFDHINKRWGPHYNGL
log2 fold change (alvocidib): 0.012
log2 fold change (Tubastatin A): -0.155
log2 fold change [1]: 0.074
log2 fold change (defactinib): -0.062
log2 fold change [2]: -0.03
log2 fold change (encorafenib): -0.006
log2 fold change [3]: 0.054
log2 fold change (alisertib): -0.005
log2 fold change [4]: 0.005
log2 fold change (gefitinib): 0.018
log2 fold change (lapatinib): -0.003
log2 fold change (pictilisib): 0.01
log2 fold change (crizotinib): -0.092
log2 fold change [5]: -0.006
log2 fold change (duvelisib): -0.003
log2 fold change (gandotinib): -0.046
log2 fold change (tozasertib): 0.06
log2 fold change (doramapimod): 0.015
log2 fold change (bafetinib): -0.042
log2 fold change [6]: 0.05

UFM1 (UniProt P61960)
Chain of UniProt P61960 (P61960 whole entry, looked up): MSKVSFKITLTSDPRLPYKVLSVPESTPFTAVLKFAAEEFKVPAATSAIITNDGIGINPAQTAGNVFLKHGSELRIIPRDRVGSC
log2 fold change (alvocidib): 0.253
log2 fold change (Tubastatin A): 0.102
log2 fold change [1]: 0.037
log2 fold change (defactinib): 0.136
log2 fold change [2]: 0.088
log2 fold change (encorafenib): 0.023
log2 fold change [3]: -0.076
log2 fold change (alisertib): 0.038
log2 fold change [4]: -0.08
log2 fold change (gefitinib): -0.116
log2 fold change (lapatinib): 0.134
log2 fold change (pictilisib): 0.033
log2 fold change (crizotinib): 0.191
log2 fold change [5]: 0.566 (active)
log2 fold change (duvelisib): 0.077
log2 fold change (gandotinib): -0.36
log2 fold change (tozasertib): -0.002
log2 fold change (doramapimod): 0.022
log2 fold change (bafetinib): 0.102
log2 fold change [6]: -0.319

TELO2 (UniProt Q9Y4R8)
Chain of UniProt Q9Y4R8 (Q9Y4R8 whole entry, looked up): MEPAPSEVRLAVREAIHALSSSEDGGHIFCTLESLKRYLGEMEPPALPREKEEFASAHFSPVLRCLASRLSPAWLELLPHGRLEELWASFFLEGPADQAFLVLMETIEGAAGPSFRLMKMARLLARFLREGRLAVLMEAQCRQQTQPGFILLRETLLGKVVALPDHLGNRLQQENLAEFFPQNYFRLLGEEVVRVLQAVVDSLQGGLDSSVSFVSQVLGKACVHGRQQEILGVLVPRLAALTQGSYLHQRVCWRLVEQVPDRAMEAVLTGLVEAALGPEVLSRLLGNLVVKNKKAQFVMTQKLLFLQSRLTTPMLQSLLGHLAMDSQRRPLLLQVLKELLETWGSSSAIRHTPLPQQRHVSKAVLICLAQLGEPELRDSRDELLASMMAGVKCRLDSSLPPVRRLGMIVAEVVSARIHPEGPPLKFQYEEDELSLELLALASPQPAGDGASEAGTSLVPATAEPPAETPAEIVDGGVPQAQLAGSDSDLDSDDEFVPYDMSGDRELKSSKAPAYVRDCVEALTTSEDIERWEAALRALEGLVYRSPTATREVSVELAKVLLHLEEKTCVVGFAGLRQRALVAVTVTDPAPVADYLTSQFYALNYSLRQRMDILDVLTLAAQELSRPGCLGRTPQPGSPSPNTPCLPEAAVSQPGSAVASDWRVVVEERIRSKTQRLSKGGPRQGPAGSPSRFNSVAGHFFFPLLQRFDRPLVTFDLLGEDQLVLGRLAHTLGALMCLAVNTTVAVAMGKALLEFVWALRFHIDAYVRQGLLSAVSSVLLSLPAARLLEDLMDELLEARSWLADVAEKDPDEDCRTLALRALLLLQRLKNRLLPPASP
log2 fold change (alvocidib): -0.01
log2 fold change (Tubastatin A): -0.164
log2 fold change [1]: 0.035
log2 fold change (defactinib): -0.008
log2 fold change [2]: -0.036
log2 fold change (encorafenib): 0.003
log2 fold change [3]: 0.139
log2 fold change (alisertib): 0.008
log2 fold change [4]: -0.009
log2 fold change (gefitinib): 0.011
log2 fold change (lapatinib): -0.016
log2 fold change (pictilisib): -0.01
log2 fold change (crizotinib): -0.053
log2 fold change [5]: -0.038
log2 fold change (duvelisib): -0.015
log2 fold change (gandotinib): -0.087
log2 fold change (tozasertib): -0.012
log2 fold change (doramapimod): 0.037
log2 fold change (bafetinib): -0.054
log2 fold change [6]: 0.056

TMEM87B (UniProt Q96K49)
Chain of UniProt Q96K49 (Q96K49 whole entry, looked up): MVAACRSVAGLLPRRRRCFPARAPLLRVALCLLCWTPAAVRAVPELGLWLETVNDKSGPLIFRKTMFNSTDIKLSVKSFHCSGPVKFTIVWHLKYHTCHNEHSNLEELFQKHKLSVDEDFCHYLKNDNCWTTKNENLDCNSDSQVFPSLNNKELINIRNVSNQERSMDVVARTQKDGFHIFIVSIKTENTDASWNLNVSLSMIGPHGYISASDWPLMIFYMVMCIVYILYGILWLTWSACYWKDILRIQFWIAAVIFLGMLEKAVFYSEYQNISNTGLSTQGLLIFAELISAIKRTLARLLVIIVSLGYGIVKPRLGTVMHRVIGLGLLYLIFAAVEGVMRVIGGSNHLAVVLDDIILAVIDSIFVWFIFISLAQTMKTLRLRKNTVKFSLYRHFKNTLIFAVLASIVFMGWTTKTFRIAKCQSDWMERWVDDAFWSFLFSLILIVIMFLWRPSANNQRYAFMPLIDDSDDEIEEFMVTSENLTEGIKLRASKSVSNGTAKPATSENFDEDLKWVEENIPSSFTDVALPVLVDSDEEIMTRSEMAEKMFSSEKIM
log2 fold change (alvocidib): 0.035
log2 fold change (Tubastatin A): 0.044
log2 fold change [1]: -0.035
log2 fold change (defactinib): -0.032
log2 fold change [2]: -0.045
log2 fold change (encorafenib): -0.055
log2 fold change [3]: 0.017
log2 fold change (alisertib): 0.004
log2 fold change [4]: 0.031
log2 fold change (gefitinib): 0.018
log2 fold change (lapatinib): -0.044
log2 fold change (pictilisib): 0.147
log2 fold change (crizotinib): -0.017
log2 fold change [5]: 0.004
log2 fold change (duvelisib): 0.039
log2 fold change (gandotinib): -0.077
log2 fold change (tozasertib): 0.068
log2 fold change (doramapimod): 0.026
log2 fold change (bafetinib): 0.126
log2 fold change [6]: 0

TP53RK (UniProt Q96S44)
Chain of UniProt Q96S44 (Q96S44 whole entry, looked up): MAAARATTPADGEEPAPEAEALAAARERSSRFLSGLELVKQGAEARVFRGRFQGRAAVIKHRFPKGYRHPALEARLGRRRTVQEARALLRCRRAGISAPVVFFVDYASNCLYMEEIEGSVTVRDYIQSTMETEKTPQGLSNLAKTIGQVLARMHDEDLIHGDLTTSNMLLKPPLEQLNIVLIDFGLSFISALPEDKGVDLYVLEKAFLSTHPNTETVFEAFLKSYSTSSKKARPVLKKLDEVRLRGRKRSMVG
log2 fold change (alvocidib): -0.012
log2 fold change (Tubastatin A): 0.054
log2 fold change [1]: -0.037
log2 fold change (defactinib): 0.019
log2 fold change [2]: -0.026
log2 fold change (encorafenib): 0.028
log2 fold change [3]: 0.025
log2 fold change (alisertib): 0.001
log2 fold change [4]: 0.002
log2 fold change (gefitinib): -0.042
log2 fold change (lapatinib): -0.011
log2 fold change (pictilisib): 0.026
log2 fold change (crizotinib): 0.042
log2 fold change [5]: 0.042
log2 fold change (duvelisib): -0.029
log2 fold change (gandotinib): -0.041
log2 fold change (tozasertib): -0.01
log2 fold change (doramapimod): -0.029
log2 fold change (bafetinib): -0.032
log2 fold change [6]: 0.035
